Compounds with a hit are over-represented: about 1.1% of the library has one in this group of screens.
gsp antagonist = antagonizes gsp, the McCune-Albright syndrome mutation. gsp-mutant cells, cAMP HTRF, 30 min. Potency, µM (top dose mostly 76.9 µM), hits mostly inhibitors. 340,000 tested, 0.4% active. AID 624288; calls by dose curve; cell line not stated here;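 note: intracellular cAMP measured with PDE inhibitor Ro 20-1724 present during compound exposure; nearly all actives have a fitted effect of over 65% in size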
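Cells in G418 medium, seeded 16-24 h, 37C; buffer exchange to DPBS + 1 mM CaCl2, 0.5 mM MgCl2, 0.05% BSA; cpds in DMSO + […] (300 uM stock), 30 min 37C; HTRF cAMP detection.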
RXFP1 antagonist = RXFP1 (human) relaxin receptor antagonism; Q9HBX9; 350,000 tested, 0.59% active; activity change, negative = inhibition, % at 57.5 µM; AID 1259400; HEK293-RXFP1, relaxin-stimulated cAMP HTRF, 30 min; stronger effect = lower value;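 active = activity change of -60% or lower, but not beyond a set lower limit; inconclusive = change between -60% and -40%, or beyond the set limit; inactive = change above -40%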
Integrin act MD = activates integrin-mediated alleviation for muscular dystrophy | Potency, µM (highest dose often 38.3 µM), actives largely listed as activators | alpha7betagal myoblasts, beta-gal FDG fluorescence, 48 h | 350,000 tested, 0.064% active; note: nearly all actives have a fitted effect of over 60% in size
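alpha7betagal+/- myoblasts (passage 13, 250/well) treated 48 h at 37C with compounds at 1:260 dilution of DMSO stock. Lysed, then beta-galactosidase activity read as FDG fluorescence (ex 480/em 540) after 30 min, with pre-read for autofluorescence.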
gsp agonist = agonists of gsp mutant (McCune-Albright syndrome); gsp mutant cells, cAMP HTRF, 30 min; Potency, µM (series often up to 76.9 µM), hits mostly activators; 340,000 tested, 0.13% active; AID 624287; active = well fitted activation curve with a large enough effect; inconclusive = small, poorly fitted or top-dose-only effect, or another doubt; inactive = no such curve, though single readings can be large or run the other way; cell line not stated here;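 note: phosphodiesterase inhibitor Ro 20-1724 added with compounds to block cAMP breakdown; nearly all actives have a fitted effect of over 60% in size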
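Cells stably selected in G418 were plated at 2000/well, grown 16-24 hr, then given compounds in DMSO with the PDE inhibitor […] (300 uM solution added) for 30 min at 37C; cAMP was read by HTRF.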
RXFP1 ag = agonists of human relaxin receptor RXFP1; AID 2676; Potency, µM (top dose mostly 57.5 µM), hits mostly activators; HEK293T-RXFP1 cAMP TR-FRET, 30 min; response scale: percent of porcine relaxin response, buffer zero; Q9HBX9; 370,000 tested, 0.3% active; note: nearly all actives have a fitted effect of over 60% in size
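cAMP rise read by TR-FRET after 30 min, 37C compound exposure (up to 58 uM) in RXFP1-transfected HEK293 cells with Ro 20174 present. EC50 from Hill-equation fits, with 29 nM porcine relaxin as 100% and buffer as basal.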
S-ASM inh = inhibitors of human secretory acid sphingomyelinase; placental ASM, HMU-PC fluorogenic substrate, 60 min; Potency, µM (doses to about 57.5 µM), hits mostly inhibitors; 340,000 tested, 0.006% active; AID 504937; P17405
Target sequence (P17405 47-631 limits assumed): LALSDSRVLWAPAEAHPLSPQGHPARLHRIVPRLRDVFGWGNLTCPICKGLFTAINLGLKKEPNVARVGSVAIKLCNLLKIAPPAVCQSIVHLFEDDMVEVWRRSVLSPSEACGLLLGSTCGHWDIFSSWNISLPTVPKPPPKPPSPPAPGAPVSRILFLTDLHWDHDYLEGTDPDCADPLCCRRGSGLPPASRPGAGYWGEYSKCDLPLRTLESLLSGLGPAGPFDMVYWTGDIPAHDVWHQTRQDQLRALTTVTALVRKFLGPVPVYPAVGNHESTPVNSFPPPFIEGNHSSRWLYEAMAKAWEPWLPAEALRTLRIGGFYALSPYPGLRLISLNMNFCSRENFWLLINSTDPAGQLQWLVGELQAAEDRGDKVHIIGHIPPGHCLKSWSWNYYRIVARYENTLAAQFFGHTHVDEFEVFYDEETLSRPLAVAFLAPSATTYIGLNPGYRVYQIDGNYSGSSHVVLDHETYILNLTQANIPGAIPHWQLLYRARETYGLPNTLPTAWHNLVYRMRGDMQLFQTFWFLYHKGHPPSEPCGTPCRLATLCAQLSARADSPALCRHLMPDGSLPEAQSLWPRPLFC
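Fluorogenic HMU-PC substrate (9 uM final) is turned over by placental ASM in 60 min at 37 C after a 10 min compound preincubation. Reaction ended by alkaline stop (pH 10), with fluorescence read at 386/447 nm.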
Hits are given with their value; i = inactive; ? = inconclusive; nt = no result given; [ ] = another dose, or the depositor's remark. Unless noted, calls come from the whole dose curve; as a rule, active = well fitted curve in the direction sought with a large enough effect; inconclusive = small, poorly fitted or top-dose-only effect, or another doubt; inactive = no such curve, though single readings can be large; an effect the other way counts as inactive or inconclusive.

SMILES	gsp antagonist	RXFP1 antagonist	Integrin act MD	gsp agonist	RXFP1 ag	S-ASM inh
Cc1cc(Cl)ccc1OC(C)C(=O)Nc1ccc(C(=O)Nc2ccccc2C(=O)O)cc1 (centres undefined)	32µM	i	i	i	i	i
O=C(CCn1nnc2ccccc21)Nc1nnc(COc2ccccc2F)s1	i	i	i	i	i	i
O=S(=O)(c1cccc(NC(=S)N2CCN(c3cccc(Cl)c3)CC2)c1)C(F)F	32µM	i	i	i[15.4 µM]	i	i
CC(C)=CCC/C(C)=C/CC/C(C)=C/C(=O)OCC(=O)[C@@]1(O)CC[C@H]2[C@@H]3CCC4=CC(=O)C=C[C@]4(C)[C@H]3[C@@H](O)C[C@@]21C	nt	i	nt	nt	nt	nt
CCCCOc1ccc(C(=O)N(CC)CC(=O)NCc2cccs2)cc1	i	i	i	i	i	i
CN1C2CCC1CC(NC(=O)n1c(=O)[nH]c3ccccc31)C2 (centres undefined)	nt	i	nt	nt	nt	nt
CCCCn1c(=O)[nH]c(=O)c2c1nc(CN1C(=O)c3ccccc3S1(=O)=O)n2CCC	i	i	i	i	i	i
Cn1c(=O)c2[nH]c(CN(Cc3ccccc3)Cc3ccccc3)nc2n(C)c1=O	i	i	i	i	i	i
CCOC(=O)c1ccc(CC(=O)c2ccc(O)cc2O)o1	8.91µM	i	i	i	i	i
C[C@H]1CN([C@@H](C)CO)C(=O)c2cc(Br)cnc2O[C@H]1CN(C)C(=O)c1cccnc1	nt	i	i	32µM	nt	nt
COc1ccc(OC)c(NC(=O)CSc2ncnc3c2cnn3-c2ccccc2Cl)c1	2µM	i	i	i	i	i
N#Cc1c(-c2ccccc2)cc2nc3ccccc3n2c1N	i	i	i	i	i	i
CCOC(=O)C1CCN(C(=O)c2cc(S(=O)(=O)N(C)C)ccc2N2CCCC2)CC1	i	i	i	?	i	i
COc1cc(-c2cc3nc4ccccc4n3c(N)c2C#N)cc(OC)c1OC	i	i	?	28µM	i	i
Cc1ccc(C)c(N2CCN(C(=O)C3CCN(S(=O)(=O)c4cccc5nsnc45)CC3)CC2)c1	22µM	i	i	i	i	i
O=C(C1CCCCC1)N1CC(=O)N2CCCc3ccccc3C2C1 (centres undefined)	nt	i	nt	nt	nt	nt
CCOC(=O)c1ccc2c(c1)n(CC)c(/C=C/N(C)c1ccccc1)[n+]2CC	i	i	i	i	i	i
Cc1cc(OCc2ccccc2)ccc1/C(O)=C1/C(=O)C(=O)N(Cc2cccnc2)C1c1ccncc1 (centres undefined)	i	i	i	i[15.4 µM]	25µM	i
C=CCOc1ccc(C2/C(=C(\O)c3ccc4c(c3)OCCO4)C(=O)C(=O)N2CCCN2CCOCC2)cc1 (centres undefined)	i	i	i	?	?	i
O=C(CN1C(=O)CCSc2ccc(S(=O)(=O)N3CCCC3)cc21)Nc1cccc(Cl)c1	nt	i	nt	nt	i	nt
CCCn1nc(C(=O)OCC(=O)c2ccc3c(c2)NC(=O)CO3)c2ccccc2c1=O	6.3µM	i	i	i	i	i
CC(=O)N1CCc2c(sc(NC(=O)CSc3ccc(F)cc3)c2-c2nc3ccccc3s2)C1	nt	i	nt	nt	i	nt
COc1ccc(-c2nn(C)c3sc(C(=O)NCc4ccco4)cc23)cc1OC	i	i	i	13µM	?	i
CCC(Sc1nncn2c1cc1oc(C)cc12)C(=O)Nc1ccc(F)cc1 (centres undefined)	nt	i	nt	nt	i	nt
Cc1ccc(F)cc1NC(=O)c1sc2ncn(CC(=O)N3CCN(c4ccccn4)CC3)c(=O)c2c1C	i	i	i	?	16µM	i
SMILES	gsp antagonist	RXFP1 antagonist	Integrin act MD	gsp agonist	RXFP1 ag	S-ASM inh
Cc1cccc(NC(=O)COc2ccc3c(c2)CCC3)n1	i	i	i	i[15.4 µM]	i	i
O=[N+]([O-])c1ccc(C=CC=Cc2ccccc2)cc1	nt	i	i	i	nt	nt
O=C(NCCc1ccccc1Cl)c1ccc(Cn2c(=O)c3cccn3c3cccnc32)cc1	nt	i	nt	nt	22µM	nt
COc1ccc(OC(=O)N(CC(=O)O)Cc2ccc(OCCc3nc(-c4ccccc4)oc3C)cc2)cc1	nt	i	nt	nt	nt	nt
C=CCOC(=O)C1=C(C)N(C)C(=O)NC1c1cc2c(cc1Br)OCO2 (centres undefined)	i	-74	i	i	i	i
Cn1sc(NC(=O)c2ccc(Cl)cc2)nc1=O	i	i	i	i	i	i
OC(CNC1Cc2ccccc2C1)COc1ccc(Cl)cc1 (centres undefined)	i	nt	i	i	i	i
CCCOc1cccc(C2c3c(-c4ccccc4O)n[nH]c3C(=O)N2Cc2ccco2)c1 (centres undefined)	nt	-80.1	nt	nt	i	nt
COc1ccc(C2c3ccsc3CCN2C(=O)NC(C)(C)C)cc1 (centres undefined)	32µM	i	i	i	i	i
O=C(CCn1nnc2ccccc21)Nc1nnc(Cc2ccccc2)s1	32µM	i	i	?	i	i
COc1ccc2cccc(CCNC(C)=O)c2c1	nt	i	nt	nt	nt	nt
CC(C)(C)C1CCc2c(sc(NC(=O)C3CC=CCC3C(=O)O)c2C#N)C1 (centres undefined)	40µM	i	i	i	i	i
COc1ccccc1NC(=O)C(C)OC(=O)c1cc2ccccc2[nH]1 (centres undefined)	35µM	i	i	i	i	i
CC(C)C1C(=O)N(Cc2cn(CC3CCCCC3)nn2)CCS(=O)(=O)N1Cc1ccc(-c2cccc(CO)c2)cc1 (centres undefined)	nt	i	i	i	nt	nt
COc1ccc(N2C(=O)C(Cl)=C(N3CCOCC3)C2=O)cc1	i	-61.7	i	i	i	i
CS(=O)(=O)N(Cc1ccc(C(=O)NC2CCCCC2O)cc1)c1ccccc1 (centres undefined)	i	i	i	i	i	i
CCN(CC)S(=O)(=O)c1ccc(Cl)c(NC(=O)CSc2cccc[n+]2[O-])c1	i	i	i	8.9µM	25µM	i
CN(CCCS(=O)(=O)[O-])c1ccc(/C=C/c2ccc3ccccc3[n+]2C)cc1	i	i	i	i	i	i
CCN(CC)S(=O)(=O)c1cc([N+](=O)[O-])ccc1NNC(=O)Nc1ccc(F)cc1	50µM	i	i	i	i	i
CCN(CC)c1ccc(C(=O)OCC(=O)N2CCCC2)cc1	i	i	i	i	i	i
N#C/C(=C\c1ccc([N+](=O)[O-])o1)C(=O)Nc1ccc(F)cc1	i	-68	i	i[15.4 µM]	i	i
CCCCNC(=O)c1ccc2c(=O)n(CCCOCC)c(=S)[nH]c2c1	i	i	i	i	i	i
CNC(=O)C1CCC(Cn2c(=O)c3sccc3n(CC(=O)NCc3cccc(OC)c3)c2=O)CC1 (centres undefined)	nt	i	nt	nt	i	nt
CN(C)CCCN1c2ccc3ccccc3c2Sc2cccc(Cl)c21	i	i	i	i	nt	i
Cc1ccc(CN2CCN(CC(=O)NCc3ccccc3)CC2)cc1	i	-99	i	i	i	i
CCOC(=O)C1CCCN(C(=O)c2cc(S(=O)(=O)N(C)C)ccc2N2CCCC2)C1 (centres undefined)	i	-71	i	i[15.4 µM]	i	i
CC(C)S(=O)(=O)c1oc(-c2ccc(F)cc2)nc1S(=O)(=O)c1ccccc1	nt	-106	nt	nt	i	nt
